Experimental data as given in PubChem BioAssay (NCI).
Where “and” joins values, the source holds several entries; their conditions need not be identical. Equal values may be shown once. About 79,000 compounds went through this panel and 15% of them were active in at least one assay; those are over-represented in the sample as a whole. A structure can be active in one record and inactive in another. Calls of active or inactive are those of the source. No stated cut-off is given here; in the data, active means growth inhibition above about 70%; inactive means the rest.

Columns and labels:
[1] = NCI Yeast Anticancer Drug Screen. Data for the rad50 strain (AID 155);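 further: 0% = growth of vehicle-only cultures of the same strain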; conditions: S. cerevisiae rad50 strain growth inhibition; at 50.0 µM; stronger effect = higher value
How it was run: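 Readout: growth inhibition relative to vehicle-treated cultures. Compound exposure was carried out in a genetically defined yeast strain deficient in DNA damage repair.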

[2] = NCI Yeast Anticancer Drug Screen. Data for the mec2-1 strain (AID 157); conditions: S. cerevisiae mec2-1 strain, at 50.0 µM, stronger effect = higher value
How it was run: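 Test agents were screened against the mec2-1 yeast strain, with defined DNA repair or cell cycle alteration. Growth was scored as inhibition against vehicle-only controls.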

[3] = NCI Yeast Anticancer Drug Screen. Data for the sgs1 mgt1 strain (AID 161);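 further: 0% = growth of cultures given vehicle only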; conditions: S. cerevisiae sgs1 mgt1 strain, at 50.0 µM, stronger effect = higher value
How it was run: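 Genetically altered yeast, compound exposure, growth inhibition relative to vehicle.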

[4] = NCI Yeast Anticancer Drug Screen. Data for the cln2 rad14 strain (AID 165);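 further: 0% = growth equal to vehicle treated cultures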; conditions: S. cerevisiae cln2 rad14 strain, at 50.0 µM, stronger effect = higher value
How it was run: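 Growth of compound-exposed yeast (cln2 rad14 genotype) measured and expressed as inhibition relative to vehicle.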

[5] = NCI Yeast Anticancer Drug Screen. Data for the bub3 strain (AID 167); conditions: S. cerevisiae bub3 mutant strain, at 50.0 µM, stronger effect = higher value
How it was run: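 Readout: yeast growth inhibition, expressed relative to vehicle-only wells. The test organism is a mutant strain from a panel with lesions in DNA repair or checkpoint genes.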

[6] = NCI Yeast Anticancer Drug Screen. Data for the mlh1 rad18 strain (AID 175); conditions: S. cerevisiae mlh1 rad18 strain growth inhibition; at 50.0 µM; stronger effect = higher value
How it was run: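 In this whole-cell yeast screen, a strain with altered DNA damage repair is challenged with compound, and its growth is measured against matched vehicle-treated controls.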

Structure (SMILES) | growth inhibition [1] | growth inhibition [2] | growth inhibition [3] | growth inhibition [4] | growth inhibition [5] | growth inhibition [6]
CC12CC3CC(C1)CC(N=[N+]=[N-])(C3)C2 | -16.4% (inactive) | -1.3% (inactive) | -2.65% (inactive) | 1.3% (inactive) | -0.95% (inactive) | -2.6% (inactive)
O=[N+]([O-])c1ccccc1-c1ccccc1 | 24.3% (inactive) | -27.8% (inactive) | 7.05% (inactive) | 13.2% (inactive) | -21.8% (inactive) | 2.25% (inactive)
CC1=CC(C)C/C=C/C2C3OC3(C)C(C)C3C(Cc4c[nH]c5ccccc45)NC(=O)C23C(=O)C=CC(=O)C1O (centres undefined) | 88.4% (active) | 92.5% (active) | 92.6% (active) | 91% (active) | 91.3% (active) | 92.1% (active)
COCCCNCCCN1CC1 | 2.25% (inactive) | -4.4% (inactive) | -6.9% (inactive) | -22.7% (inactive) | -22.4% (inactive) | 10.1% (inactive)
C(=C/[PH+](c1ccccc1)c1ccccc1)/[PH+](c1ccccc1)c1ccccc1.C(=C/[PH+](c1ccccc1)c1ccccc1)/[PH+](c1ccccc1)c1ccccc1.C(=C/[PH+](c1ccccc1)c1ccccc1)/[PH+](c1ccccc1)c1ccccc1.[Pt] | 8.65% (inactive) | 17.6% (inactive) | 36% (inactive) | 36.9% (inactive) | 13.8% (inactive) | 36.5% (inactive)
CC(N)c1ccccc1 (centres undefined) | -5.95% (inactive) and 39.2% (inactive) | -6.55% (inactive) and 3% (inactive) | 11% (inactive) and 28% (inactive) | -23.1% (inactive) and 17.1% (inactive) | -10.3% (inactive) and 38.8% (inactive) | 2.8% (inactive) and 37.6% (inactive)
O=C1NC(=O)C(CC(C(=O)C(=O)Nc2ccccc2Cl)C(=O)c2ccc3ccccc3c2)C(=O)N1 (centres undefined) | -27.7% (inactive) | 7.8% (inactive) | -6.3% (inactive) | -32.8% (inactive) | 2.4% (inactive) | -3.45% (inactive)
CC1(C)N=C(N)N=C(N)N1c1ccc(CCCCc2ccc(S(=O)(=O)F)c(Cl)c2)c(Cl)c1 | 99.2% (active) | 99.5% (active) | 99.4% (active) | 99.2% (active) | 99.3% (active) | 99.3% (active)
OCCBr | -2.95% (inactive) | -7.7% (inactive) | -4.65% (inactive) | -1.05% (inactive) | -0.7% (inactive) | -17.9% (inactive)
CCCCCCNCCc1cnc[nH]1 | 12.8% (inactive) | 3.1% (inactive) | 15% (inactive) | 17.5% (inactive) | 2.75% (inactive) | -68.7% (inactive)
O=[As](O)(O)c1ccccc1 | 18.2% (inactive) | -7.1% (inactive) | 4.75% (inactive) | 4.65% (inactive) | -38.1% (inactive) | -15.7% (inactive)
O=C(NC1CCCCC1)c1c(O)[nH]c(=S)[nH]c1=O | -20.4% (inactive) | -0.3% (inactive) | 14.8% (inactive) | 12.2% (inactive) | -4.9% (inactive) | -0.55% (inactive)
O=C(NC(CSC(c1ccccc1)(c1ccccc1)c1ccccc1)C(=O)O)OCc1ccccc1 (centres undefined) | 63.7% (inactive) | 99.5% (active) | 98.5% (active) | 51.9% (inactive) | 47.6% (inactive) | 58.8% (inactive)
OCN1CCC23c4c5ccc(O)c4OC2C(O)C=CC3C1C5 (centres undefined) | -4.75% (inactive) | -3.4% (inactive) | 3.35% (inactive) | -68.5% (inactive) | 20.1% (inactive) | -12% (inactive)
CC(NC1=NCCO1)c1ccco1 (centres undefined) | 4.45% (inactive) | 9.15% (inactive) | 13.2% (inactive) | 30% (inactive) | 6.7% (inactive) | -75.8% (inactive)
CC(=O)N[C@@H](C[S-])C(=O)O.O=[N+]([O-])O.[Ag+] | -1.95% (inactive) | 0.95% (inactive) | 53.8% (inactive) | 25.1% (inactive) | 19.9% (inactive) | 21.1% (inactive)
COc1ccc(CC#N)cc1 | -51.1% (inactive) | -5.25% (inactive) | 19.4% (inactive) | -35% (inactive) | 1.4% (inactive) | 15.2% (inactive)
CC(=O)c1ccccc1N=Nc1ccc(N(CCCl)CCCl)cc1 | -9.5% (inactive) | -5.5% (inactive) | 0.15% (inactive) | 18% (inactive) | 15.2% (inactive) | -0.05% (inactive)
CCCC(=O)O.[Ni] | 8.1% (inactive) | -4.05% (inactive) | -6% (inactive) | -39.9% (inactive) | -20.2% (inactive) | -2.7% (inactive)
O=C(O)CN(CCN(CC(=O)O)CC(=O)O)CC(=O)O.[Ni+2] | -29.2% (inactive) | -23% (inactive) | -11.5% (inactive) | -15% (inactive) | 0.4% (inactive) | -19.9% (inactive)
Cn1c(O)c(C(=O)NC2CCCCC2)c(=O)n(C)c1=S | -6.1% (inactive) | 12.2% (inactive) | 18.9% (inactive) | 27.6% (inactive) | 8.5% (inactive) | 13.1% (inactive)
O=C(O)c1ccc([As](=O)(O)O)cc1[N+](=O)[O-] | -3.85% (inactive) | -23.1% (inactive) | -0.65% (inactive) | 1.7% (inactive) | -3.6% (inactive) | 7.4% (inactive)

Structure (SMILES) | growth inhibition [1] | growth inhibition [2] | growth inhibition [3] | growth inhibition [4] | growth inhibition [5] | growth inhibition [6]
O=C=Nc1ccccc1Cl | 12.5% (inactive) | 3.1% (inactive) | -1.15% (inactive) | 5.45% (inactive) | 4.2% (inactive) | 5.15% (inactive)
CCC1CN2CCC1CC2C(O)c1cc[n+]([O-])c2ccc(OC)cc12 (centres undefined) | -11.7% (inactive) | 7.25% (inactive) | -7.6% (inactive) | 1.75% (inactive) | -8.05% (inactive) | -12.4% (inactive)
O=S(=O)(O)O.[W] | 27.2% (inactive) | -7.55% (inactive) | 14.3% (inactive) | -5.65% (inactive) | 18% (inactive) | -8.95% (inactive)
CCCCC(CC)C(=O)O.[Sn] (centres undefined) | -20.5% (inactive) | -9.1% (inactive) | -10.3% (inactive) | -10.4% (inactive) | -20.9% (inactive) | -15.8% (inactive)
CC(C)CCC(=O)OC1CCC2(C)C(=CCC3C4CCC(=O)C4(C)CCC32)C1 (centres undefined) | 3.35% (inactive) | 12.1% (inactive) | 5.35% (inactive) | -18.7% (inactive) | -1.9% (inactive) | 13.2% (inactive)
Nc1c(S(=O)(=O)O)cc(Nc2ccc(S(=O)(=O)O)c(Nc3nc(Cl)nc(Cl)n3)c2)c2c1C(=O)c1ccccc1C2=O | -14.3% (inactive) | -31.8% (inactive) | -27.4% (inactive) | -14.3% (inactive) | -32.7% (inactive) | -37.9% (inactive)
C/C(=N\N=C(N)N)C(CN1CCCCC1)C(c1ccccc1)c1c(O)c2ccccc2oc1=O (centres undefined) | 13.7% (inactive) | -2.6% (inactive) | 10.6% (inactive) | 24.4% (inactive) | 28.9% (inactive) | 16.9% (inactive)
COc1ccc(C=C2C(=O)NC(=O)NC2=O)cc1OC | 10.7% (inactive) | -0.6% (inactive) | 22.2% (inactive) | 8.8% (inactive) | -11.8% (inactive) | 23.9% (inactive)
ClCCN(CCCl)c1ccc(-c2csc(Cc3ccccc3)n2)cc1 | -2% (inactive) | -7.35% (inactive) | -2.7% (inactive) | -20% (inactive) | -4.3% (inactive) | -19.9% (inactive)
CC(=O)CC(C)=O.CC(=O)CC(C)=O.[Ni] | -39% (inactive) | -31.4% (inactive) | -1.1% (inactive) | 31.1% (inactive) | -6.35% (inactive) | -25.4% (inactive)
CCC(=O)C(c1ccccc1)(c1ccccc1)C(C)CN1CCCCCCC1 (centres undefined) | 30.3% (inactive) | 12.1% (inactive) | 10.8% (inactive) | 1.9% (inactive) | 10.8% (inactive) | 35.4% (inactive)
Cc1cc2c(C(C)C)c(O)c(O)c(C=O)c2c(O)c1-c1c(C)cc2c(C(C)C)c(O)c(O)c(C=O)c2c1O | 47.7% (inactive) and 59.2% (inactive) | 52.6% (inactive) and 71.2% (active) | 41.1% (inactive) and 46.5% (inactive) | 47.6% (inactive) and 67.5% (inactive) | 49.1% (inactive) and 43.6% (inactive) | 60.2% (inactive) and -27% (inactive)
C/C=C/c1cc2n(c1)C(=O)c1cc(OC3OC(C)C(NC)C(C)(O)C3O)c(C)c(O)c1NC2O (centres undefined) | 20.9% (inactive) | 1.1% (inactive) | 20.8% (inactive) | 2.75% (inactive) | 14.2% (inactive) | -47.4% (inactive)
N#CCCNCCC#N | 3.95% (inactive) and 11.8% (inactive) and 12.2% (inactive) | 4.4% (inactive) and -11.6% (inactive) and 3.15% (inactive) | -6.05% (inactive) and 9.35% (inactive) and -2.9% (inactive) | -41.6% (inactive) and 25.7% (inactive) and 16.1% (inactive) | -4.95% (inactive) and 8.65% (inactive) and 1.45% (inactive) | 6.15% (inactive) and 13.7% (inactive) and 14.7% (inactive)
COC1OC(CN=[N+]=[N-])C2OC12 (centres undefined) | 5.4% (inactive) | -0.3% (inactive) | -3.2% (inactive) | 3.9% (inactive) | 0.6% (inactive) | 7.95% (inactive)
CC(=O)c1ccc(-c2ccccc2)cc1 | -5.3% (inactive) | 2.6% (inactive) | 8.45% (inactive) | 11.9% (inactive) | 3.6% (inactive) | 18.1% (inactive)
C[C@H]1C(=O)O[C@@H]2CCN3CC=C(COC(=O)[C@](C)(O)[C@@]1(C)O)[C@H]23 | -4.7% (inactive) | -4.2% (inactive) | 11.9% (inactive) | -2.85% (inactive) | -9.6% (inactive) | -44.1% (inactive)
BrCCCCCCBr | -5.65% (inactive) | 5.8% (inactive) | 3.25% (inactive) | -29.3% (inactive) | 5.6% (inactive) | 5.4% (inactive)
CC[CH2][Sn](=[O])[c]1ccccc1 | 61.6% (inactive) | 72% (active) | 57.1% (inactive) | 42.3% (inactive) | 50.6% (inactive) | 78.2% (active)
CS[P+]1(C)C=C(N2CCOCC2)CC1 (centres undefined) | 37.4% (inactive) | 15.2% (inactive) | 0.6% (inactive) | -8% (inactive) | 8.8% (inactive) | 10.3% (inactive)
CCC1(CC)C(=O)N(C)P(=O)(Oc2ccccc2)N(C)C1=O | 5.7% (inactive) | 15.4% (inactive) | 9.3% (inactive) | 1.6% (inactive) | 7.1% (inactive) | 4.6% (inactive)
CC1OP(=S)(N2C(=O)c3ccccc3C2=O)OC2CCCCC12 (centres undefined) | 11.8% (inactive) | 15.6% (inactive) | 4.4% (inactive) | -26.4% (inactive) | 10.2% (inactive) | -5.9% (inactive)
